Assay outcomes from PubChem BioAssay.
Compounds with a hit are over-represented: about 3.7% of the library has one in this group of screens.
PTHR1 agonist: qHTS for PTHR1 Agonists: Primary Screen; Parathyroid hormone/parathyroid hormone-related peptide receptor (Homo sapiens), Q03431; HEK293 GP2 PTHR1 cells, GloSensor cAMP luminescence, 1 h; Potency, µM (series often up to 115 µM), inactives show at the top dose activation, most hits filed as activators; 410,000 tested, 0.075% active; AID 743266, 2014; note: potency is the fitted concentration of half-maximal effect; nearly all actives have a fitted effect of over 55% in size
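HEK-293-derived GP2 cells expressing PTHR1 and a GloSensor cAMP reporter, 3,000/well, plated overnight, given luciferin plus IBMX (each 0.5 mM as added) for 1 h at 37 °C, then compound for 1 h at 37 °C. Luminescence was read after 15 min at room temperature.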
BRCA1 expr act: qHTS Assay to Identify Small Molecule Activators of BRCA1 Expression | MCF7-BRCA1-FFLuc reporter, luminescence, 48 h; response scale: scaled: vehicle 0%, 10 µM genistein 100% | Potency, µM (series often up to 46.1 µM), inactives show at the highest dose activation, hits mostly activators | 380,000 tested, 1.1% active; note: potency is the fitted concentration of half-maximal effect; nearly all actives have a fitted effect of over 80% in size
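MCF7-BRCA1-FFLuc cells, 2000/well in phenol-red-free MEM, attached 2 h then treated 48 h at 37 C. Luciferase luminescence read 15 min after reagent; normalized to genistein maximum activation (10microM) and DMSO, concentration-response fitted.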
DRD3 agonist: qHTS of D3 Dopamine Receptor Agonist: qHTS. AID 652048, 2013. max activation, %. 410,000 tested, 0.58% active. D3R DiscoveRx beta-arrestin cells, luminescence, 90 min. D(3) dopamine receptor (Homo sapiens), P35462; in the data active = max activation above about 30%; note: 0% is about no effect
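Agonist mode: compounds and dopamine controls were applied to plated cells for 90 min at 37 degrees C after an overnight attachment at 1500 cells/well. Luminescent read-out followed 30 - 60 minutes at room temperature with DiscoveRx detection reagent.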
B2AR arrestin: qHTS assay of beta-arrestin-biased ligands of beta2-adrenergic receptor. Beta-2 adrenergic receptor (Homo sapiens), P07550. beta-arrestin recruitment to beta2AR, cell-based reporter. Potency, µM (titrated, usually from 46.1 µM), inactives show at the highest dose activation, hits mostly activators. 330,000 tested, 0.02% active. AID 492947, 2010;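 note: potency is the fitted concentration of half-maximal effect; 0% = DMSO controls and full agonism = EC100 isoproterenol or metaproterenol; nearly all actives have a fitted effect of over 65% in size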
Target sequence (P07550 whole entry, looked up): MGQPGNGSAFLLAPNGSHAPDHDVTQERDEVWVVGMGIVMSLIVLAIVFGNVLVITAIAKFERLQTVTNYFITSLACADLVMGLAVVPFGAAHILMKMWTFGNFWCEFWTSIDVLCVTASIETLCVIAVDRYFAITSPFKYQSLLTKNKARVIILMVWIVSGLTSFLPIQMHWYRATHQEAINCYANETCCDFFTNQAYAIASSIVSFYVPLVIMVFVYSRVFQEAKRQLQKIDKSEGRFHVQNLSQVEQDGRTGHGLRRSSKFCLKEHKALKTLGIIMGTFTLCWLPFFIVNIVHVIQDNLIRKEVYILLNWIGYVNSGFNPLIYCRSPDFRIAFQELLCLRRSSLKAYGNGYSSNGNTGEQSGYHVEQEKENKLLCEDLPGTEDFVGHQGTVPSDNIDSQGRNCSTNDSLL
RGS4 inh: Inhibitors of Regulator of G Protein Signaling (RGS) 4: qHTS. 390,000 tested, 0.039% active. AID 504845, 2011. Potency, µM (titrated, usually from 114 µM), without a hit: at the top dose activity change, negative = inhibition, hits mostly inhibitors. Regulator of G-protein signaling 4 (Homo sapiens), P49798. Transcreener GDP fluorescence polarization, RGS4-accelerated GTP hydrolysis; note: potency is the fitted concentration of half-maximal effect; % is set by controls: 0 for no effect and ±100 for the full control effect; nearly all actives have a fitted effect of over 75% in size
Target sequence (P49798 whole entry, looked up): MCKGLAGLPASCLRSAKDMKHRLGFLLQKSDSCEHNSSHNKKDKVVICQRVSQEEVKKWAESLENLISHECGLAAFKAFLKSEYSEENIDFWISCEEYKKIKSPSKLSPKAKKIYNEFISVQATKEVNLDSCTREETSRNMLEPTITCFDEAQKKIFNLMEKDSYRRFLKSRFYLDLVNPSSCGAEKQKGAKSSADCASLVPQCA
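MLSMR compounds (23 nl, pin-transferred) preincubated 10 min at room temperature with a 500nM (2x) first reagent, then RGS4 at 900nM (2x) plus Transcreener GDP mix added; fluorescence polarization (620/688 nm) read before and after 90 min at 30 °C.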
DRD3 antagonist: qHTS of D3 Dopamine Receptor Antagonist: qHTS | D3R cells, DiscoveRx beta-arrestin luminescence, antagonist mode; active compounds read low | max response, negative = inhibition, % | 360,000 tested, 2.5% active; in the data active = max response below about -50%; inconclusive = no clear call, values can overlap the other calls; note: % is set by controls: 0 for no effect and ±100 for the full control effect
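Cells plated overnight at 1500 cells/well, then exposed to library compounds with dopamine controls for 90 minutes at 37 degrees C. DiscoveRx reagent added for 30–60 minutes at room temperature; luminescence read, quantitative HTS format.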
Active calls of the source: *; i = inactive; u = inconclusive; x = not tested or not shown; [ ] = remark or other dose. Unless noted, calls come from the whole dose curve; as a rule, active = well fitted curve in the direction sought with a large enough effect; inconclusive = small, poorly fitted or top-dose-only effect, or another doubt; inactive = no such curve, though single readings can be large; an effect the other way counts as inactive or inconclusive.

SMILES | PTHR1 agonist | BRCA1 expr act | DRD3 agonist | B2AR arrestin | RGS4 inh | DRD3 antagonist
Cc1ccc(S(=O)(=O)/N=C2/C=C(Sc3ncn[nH]3)C(=O)c3ccccc32)cc1 | -9% | -97% | -22 | -1% | -148% | -104*
CCOc1cccc(N2CCN(CCNC(=O)Nc3ccc(C)cc3)CC2)c1C | -26% | -8% | 59* | 0% | 4% | u
Nc1cccc(-c2nc3ccccc3[nH]2)c1 | -17%[57.5 µM] | 10µM* | 14 | 0% | -4% | 17
Cc1ccc(SCC(=O)N2CCCC2)cc1 | i | 79% | 1 | 0% | 51% | 8
O=C(/C=C/c1ccc(Br)cc1)NCc1cccs1 | -22% | 81% | -5 | -2% | -12% | -2
CC(=O)N1C2=CCCC3CCCCC23c2ccccc21 (stereo not drawn) | -9% | -32% | -10 | x | -17% | 0
Cc1ccc(S(=O)(=O)N(CC(=O)NCc2cccs2)c2ccccc2)cc1 | -4% | -5% | -30 | 0% | 12% | -66*
N#C/C(=C\c1ccc([N+](=O)[O-])o1)c1nc2ccccc2[nH]1 | -36% | -60% | 45* | 6% | -29% | -29
CCCCc1oc2ccc(NS(C)(=O)=O)cc2c1C(=O)c1ccc(OCCCN(CCCC)CCCC)cc1 | x | x | -15 | x | x | x
CC(C)(C)c1nnc(NC(=S)Nc2ccccc2)s1 | -24% | 2.8µM* | 13 | 3% | -22% | -11
COc1cc(-c2ccc3oc(-c4cccc(C)c4)c(C#CC4(O)CCCCC4)c3c2)cc(OC)c1OC | i | 0% | 42* | 0% | 1% | 10
Cc1nc(NCCc2ccccc2)sc1C(=O)N(C)C | i | u | 5 | 0% | u | 14
Cn1nnc2cc(C(=O)Nc3ccccc3)ccc21 | i | 7.1µM* | -3 | 0% | 13% | 2
Cc1ccc(OCC(=O)Nc2ccccc2OCc2cc(=O)n3ccccc3n2)cc1C | 6% | x | -1 | x | 4% | x
CN(C)S(=O)(=O)c1ccc(Cl)c(NC(=O)CN2CCc3ccccc3C2)c1 | -34% | -41% | 74* | 0% | 4% | 2
C#CCN1C=CC(=O)[C@@H](O)[C@H]1c1ccccc1Br | -1% | -8% | 1 | x | 0% | 0
O=c1c2ccccc2sn1-c1ccccc1 | -14% | 16% | -3 | 0% | u | -98*
Cc1ccc(NC(=O)CC(=O)c2ccccc2)cc1C | -14% | 6.3µM* | -12 | -1% | -3% | -12
Brc1ccc(CNCCCSc2nnnn2-c2ccccc2)cc1 | i | x | 9 | x | -5% | x
CN(C)CCC1Sc2ccccc2Oc2ccccc21 (stereo not drawn) | -20%[57.5 µM] | -15% | 0 | -1% | -8% | -64*
CC(C)NC(=O)C1(C)CSCC(=O)N1C1CCN(Cc2ccccc2)CC1 (stereo not drawn) | -21% | x | -21 | x | x | -64*
O=C(NCc1ccccn1)[C@@H]1CCCN1C(=O)[C@@H]1CCCN1C(=O)c1cccc2ccccc12 | -6% | 12% | 4 | x | x | -7
CCC(CC)NC(=O)COC(=O)CCC(=O)c1ccc(Cl)cc1 | -18% | 34% | 41* | 0% | -2% | 13
COc1ccc(Cc2nc3ccc(C(=O)NCc4cccc(C)n4)cc3o2)cc1OC | -2% | 14% | -5 | x | x | 0
Oc1c(C(c2ccccc2)N2CCC(O)CC2)sc2nc(-c3ccco3)nn12 (stereo not drawn) | -15% | x | -7 | x | 5% | x
SMILES | PTHR1 agonist | BRCA1 expr act | DRD3 agonist | B2AR arrestin | RGS4 inh | DRD3 antagonist
O=C(NC1CCCCC1)N1CCC(n2c(=O)[nH]c3ccccc32)CC1 | -3% | -2% | -7 | -1% | -11% | 0
CN(C)S(=O)(=O)N(CC(=O)N1CCOCC1)c1ccccc1 | i | 40% | -7 | 0% | 10% | -52*
CC(=O)Nc1ccc(S(=O)(=O)N[C@H](C(=O)O)C(C)C)cc1 | i | -17% | 0 | 0% | -7% | 13
C/C(=C(\CCOC(=O)c1ccccc1)SS/C(CCOC(=O)c1ccccc1)=C(/C)N(C=O)Cc1cnc(C)nc1N)N(C=O)Cc1cnc(C)nc1N | x | x | -2 | x | x | x
O=C(c1coc2ccc(O)cc12)C1CC1 | -4%[57.5 µM] | 53% | -5 | 0% | 12% | u
CC(C)(C)OC(=O)NCc1ccc(CNC(=O)c2[nH]cnc2C(=O)NCC(=O)OCc2ccccc2)cc1 | -43% | 0% | 43* | 1% | -17% | 127
CCC(C)C(=O)Nc1nc(C)c(-c2csc(Nc3cc(Cl)ccc3OC)n2)s1 (stereo not drawn) | -25% | -65% | 48* | 0% | -49% | 2
COc1ccc(Nc2nc(OC)nc(OC)n2)cc1 | -19% | 21% | 0 | 0% | 36% | 6
CC(NCc1ccc2c(c1)OCO2)C(=O)N1CCc2ccccc21 (stereo not drawn) | -4% | -16% | -12 | -1% | 2% | -107*
Cn1ccnc1C(=O)c1ccc(Cl)c(S(=O)(=O)N2CCOCC2)c1 | 11% | -8% | -19 | 0% | 5% | -8
Cc1cccc(N2CCN(Cc3nc(-c4ccc(F)cc4F)oc3C)CC2)n1 | -16% | -20% | -16 | 1% | 0% | -86*
CCOC(=O)c1c(S(=O)(=O)N2CCCC(C(=O)N(C)Cc3ccccc3)C2)c(C)n(C)c1C (stereo not drawn) | i | x | -6 | x | -10% | x
COc1ccc(OCCCC(=O)Nc2cccnc2)cc1 | i | -4% | 9 | 0% | 19% | -90*
COC(=O)c1[nH]c2cccc(OC)c2c1NC(=O)CCN1CCC(C)CC1 | -2% | -16% | -28 | 0% | 0% | -77*
CCO[C@@H]1OC(C(=O)NCc2ccccc2)=C[C@H](c2cn(C(C)=O)c3ccccc23)[C@H]1CCCO | -9% | -44% | 67* | 1% | 5% | 8
COc1ccc(C(=O)Nc2cc(C)c(NC(=O)c3ccccn3)cn2)cc1 | -26% | u | 0 | -1% | -24% | 3
OC(CN1CCN(c2ccccc2F)CC1)c1ccc(F)cc1 (stereo not drawn) | i | -34% | 36* | 0% | -1%[56.9 µM] | -8
COc1ccc(CNS(=O)(=O)CCNCc2ccccc2OC)cc1 | -26% | 18% | -28 | x | 1% | -9
Nc1ccc(C(=O)Nc2ccc(NC(=O)c3ccco3)c(O)c2)cc1 | -29% | 46% | 0 | -1% | -10% | 7
